According to ChEMBL document CHEMBL4296182, “CO-ADD screening of NIH NCI Diversity Set V”:
For part of these data: Entries with a potency or affinity are not part of this list.

How the values were obtained:
Staphylococcus aureus = test: Antibacterial activity against Staphylococcus aureus MRSA ATCC 43300 (CO-ADD:GP_020); MIC in CAMBH media using NBS plates, by Resazurin F(560/590); assay type: functional; conditions: Concentration 20 uM, ASSAY_TEST Inhibition of Bacterial Growth, detection method Resazurin, Fluorescence (ex560/em590), MEDIA CAMHB, plate type 384well, CORNING #3640, time 18 hr
Acinetobacter baumannii = test: Antibacterial activity against Acinetobacter baumannii ATCC 19606 (CO-ADD:GN_034); MIC in CAMBH media using NBS plates, by Resazurin F(560/590); assay type: functional; conditions: Concentration 20 uM, ASSAY_TEST Inhibition of Bacterial Growth, detection method Resazurin, Fluorescence (ex560/em590), MEDIA CAMHB, plate type 384well, CORNING #3640, time 18 hr
Escherichia coli = test: Antibacterial activity against Escherichia coli ATCC 25922 (CO-ADD:GN_001); MIC in CAMBH media using NBS plates, by Resazurin F(560/590); assay type: functional; conditions: Concentration 20 uM, ASSAY_TEST Inhibition of Bacterial Growth, detection method Resazurin, Fluorescence (ex560/em590), MEDIA CAMHB, plate type 384well, CORNING #3640, time 18 hr
Klebsiella pneumoniae = conditions: Concentration 20 uM; ASSAY_TEST Inhibition of Bacterial Growth; detection method Absorption (OD600); MEDIA CAMHB; plate type 384well; NBS; CORNING #3640; time 18 hr
Candida albicans = conditions: 20 µM
Cryptococcus neoformans = conditions: Concentration 20 uM; ASSAY_TEST Inhibition of Fungal Growth; detection method Resazurin; Absorption (OD600-OD570); plate type 384well; NBS; CORNING #3640

Structure (SMILES)	Inhibition (Staphylococcus aureus)	Inhibition (Acinetobacter baumannii)	Inhibition (Escherichia coli)	Inhibition (Klebsiella pneumoniae)	Inhibition (Candida albicans)	Inhibition (Cryptococcus neoformans)
CCN1CC2C3CCC(C)(O3)C2C1 (stereo unspecified)	2.81%	-6.99%	12.74%	12.11%	0.39%	-3.82%
COc1c(OP2(=S)OCC(C)(C)CO2)cnn(C2CCCCC2)c1=O	22.66%	-7.99%	17.33%	10.42%	-1.61%	-6%
Cc1c(CCN)ccc2c1[nH]c1ccccc12	5.19%	-3.14%	0.87%	4.23%	0.65%	-5.14%
CC1(C)NC(=S)C(C)(C)N1N=O	8.42%	-13.11%	8.85%	8.33%	5.47%	-2.68%
COc1ccc(OC(=O)Nc2ccc([N+](=O)[O-])cc2OC)cc1	18.29%	11.17%	1.72%	8.07%	-1.5%	-6.88%
CNC(=O)Oc1c(O)ccnc1C	3.2%	-15.53%	4.87%	2.24%	5.45%	-9.19%
CN1C2c3ccccc3C3C4c5ccccc5C(C31)C(C2[N+](=O)[O-])N4C (stereo unspecified)	16.96%	4.34%	9.05%	7.01%	2.24%	-16.47%
O=[N+]([O-])c1cc([As](=O)(O)c2ccc(O)c([N+](=O)[O-])c2)ccc1O	9.78%	5.09%	4.17%	5.87%	-1.08%	-7.3%
CC(Cc1ccccc1)NC(N)=O (stereo unspecified)	1.52%	-11.77%	14.19%	16.63%	1.15%	-7.14%
SC1=NC2(CCCCC2)NC12CCCCC2	8.84%	6.83%	-0.29%	17.38%	4.26%	-3.97%
Cc1ccccc1NC(=O)Oc1cccc(OC(=O)c2ccccc2)c1	23.15%	5.34%	4.68%	11.95%	0.43%	-5.38%
Cc1ncc([N+](=O)[O-])n1CCOC(N)=O [BAMNIDAZOLE]	2.14%	-5.43%	15.41%	2.21%	2.39%	7.78%
CCN(CC)c1ccc(C=C2C(=O)NC(=S)NC2=O)cc1	-20.45%	-4.05%	-18.35%	3.93%	19.4%	12.5%
OCC1CN1C1CCCCC1 (stereo unspecified)	-3.39%	-14.33%	0.67%	26.1%	2.25%	-2.3%
C[C@H]1[C@H](C)N1CC(O)Cn1ccnc1[N+](=O)[O-] (stereo partly specified)	3.93%	7.84%	-2.75%	19.25%	3.06%	-3.91%
O=C(O)CN1C(=O)CN=C(c2ccccn2)c2cc(Cl)ccc21	15.35%	8.33%	-0.79%	10.65%	1.18%	0%
ClC1=C(Cl)C(Cl)=C(Cl)C1=C/C=C/c1ccccc1	-15.24%	-5.13%	-15.65%	6.7%	5.69%	2.88%
CN1CCCC1c1ccc(O)nc1 (stereo unspecified)	23.44%	-7.12%	16.87%	15.46%	-1.49%	-7.69%
C[C@]12CC[C@@H]3c4ccc(OC(=O)N(CCCl)CCCl)cc4CC[C@H]3[C@@H]1CC[C@@H]2O [ESTRAMUSTINE]	12.2%	-4.55%	-3.6%	12.05%	11%	-2.85%
NC=C1C(=O)N(c2ccccc2)C(=O)N(c2ccccc2)C1=O	-9.39%	5.08%	6.01%	10.61%	0.46%	-6.24%
COc1ccccc1NC(=O)Oc1cccc(OC(=O)c2ccccc2)c1	4.53%	-1.36%	-8.4%	19.47%	8.34%	-0.97%
O=C(Oc1ccccc1)N(c1ccccc1)c1ccccc1	13.05%	1.09%	9.21%	3.21%	5.51%	-11.03%
COc1ccc2c3c1O[C@H]1C[C@@H](O)C=C[C@@]31CCN(C)C2 [GALANTAMINE]	2.8%	5.17%	-15.55%	17.41%	7.99%	22.63%

Structure (SMILES)	Inhibition (Staphylococcus aureus)	Inhibition (Acinetobacter baumannii)	Inhibition (Escherichia coli)	Inhibition (Klebsiella pneumoniae)	Inhibition (Candida albicans)	Inhibition (Cryptococcus neoformans)
O=c1nc(C(F)(F)C(F)(F)C(F)(F)F)[nH]o1	8.37%	8.1%	-1.78%	12.08%	3.43%	-2.86%
C1CC2NCCC3NCCC(N1)N32 (stereo unspecified)	9.55%	-9.44%	11.78%	14.06%	-0.83%	-3.22%
CS(=O)(=O)O.O=C1CCC2(O)[C@@H]3Cc4ccc(O)c5c4[C@]2(CCN3Cc2ccoc2)C1O5 (stereo partly specified)	1.32%	-2.4%	-2.68%	10.23%	1.48%	-6.77%
CC(C)NC1C2CCC(CC2)C1(O)c1ccc(Cl)c(Cl)c1.CS(=O)(=O)O (stereo unspecified)	8.47%	-0.12%	14.13%	12.75%	0.41%	-1.76%
C[C@H]1CC[C@@]2(C)[C@@H](CC[C@@H]3[C@@H]2CC[C@]2(C)[C@@H](O)CC[C@@H]32)C1	19.61%	5.34%	2.81%	23.84%	9.51%	-1.26%
CN1CCc2cc3c(cc2C1)OCO3	-5.07%	-14.77%	11.12%	3.04%	1.35%	-8.47%
c1ccc2c(c1)Sc1ccccc1N2CC1CN2CCC1CC2 (stereo unspecified) [MEQUITAZINE]	31.62%	2.18%	10.66%	26.05%	3.26%	-3.37%
CC[C@@]1(O)C(=O)OCc2c1cc1n(c2=O)Cc2cc3c(N)cccc3nc2-1 [9-AMINOCAMPTOTHECIN]	34.7%	-5.64%	12.69%	8.25%	4.9%	-6.8%
CC(CC(C#N)(c1ccccc1)c1ccccc1)N1CCCCC1 (stereo unspecified)	-22.27%	-8.26%	-18.71%	1.48%	0.01%	28.3%
COc1ccc2c(c1)C13CCN(C)C(C2)C1CCC1(C3)OCCO1 (stereo unspecified)	-3.64%	10.92%	9.14%	10.59%	2.14%	-7.98%
CCc1cc2c(cc1-c1csc(CC(=N)NO)n1)C(C)(C)CCC2(C)C	9.42%	7.35%	-22.59%	1.69%	7.1%	24.54%
CN1CCC2(O)OCCCC2C1 (stereo unspecified)	3.54%	-13.99%	3.03%	26.78%	1.09%	3.57%
c1cncc(C2Nc3cccc4cccc(c34)N2)c1	-23.65%	-11.45%	-11.57%	4.78%	10.3%	30.98%
CN1C(=O)CC[C@@]2(C)C1=CC[C@@H]1[C@@H]2CC[C@@]2(C)[C@H]1CC[C@]2(C)O	8.7%	-5.24%	22.22%	11.27%	-0.13%	-18.95%
CCCCOP(=O)(OCCCC)C1(C)CC(=O)CC(C)(C)C1 (stereo unspecified)	5.73%	-6.49%	-5.15%	23.67%	1.05%	-15.51%
CC(C)CC(NC=O)C(=O)O.COc1cc2c(cc1OC)C13CCN4CC5=CCOC6CC(=O)N2C1C6C5CC43 (stereo unspecified)	7.19%	-2.08%	1.33%	12.71%	-1.26%	-3.45%
Cc1nc(C)c(C(=O)N/N=C/c2ccc(N(CCCl)CCCl)cc2)s1	4.54%	12.95%	1.76%	6.18%	-1.16%	-8.81%
CN1C2CCC1[C@@H](COC(=O)c1ccccc1)[C@@H](O)C2 (stereo partly specified)	0.35%	15.38%	-10.56%	17.19%	4.47%	-7.25%
O=C(OC1CCCCC1)c1ccccc1C(=O)OC1CCCCC1	-2.45%	-19.72%	-0.16%	3.51%	7.38%	-2.99%
CSc1nc(=O)c(/N=N/c2ccc([As](=O)(O)O)cc2)c(N)[nH]1	-2.85%	10.89%	7.88%	8.89%	-0.24%	-16.43%
CC(=O)O.CCC(N)Cc1c[nH]c2ccccc12 (stereo unspecified) [ETRYPTAMINE ACETATE]	10.71%	-7.1%	6.98%	14.32%	2.48%	-7.72%
COc1ccccc1[As](=O)(O)CC(O)COc1ccc(Cl)cc1Cl (stereo unspecified)	12.48%	-14.57%	17.37%	8.74%	-1.45%	-2.68%
CC12CCC3C(CC=C4CC(O)CCC43C)C1C/C(=C\N1CCCC1)C2=O (stereo unspecified)	1.08%	21.07%	1.6%	23.67%	-3.81%	-14.08%
